# Reference: PubChem BioAssay AID2284356 (EPA ToxCast)
# Records with an inconclusive call do not appear. Calls of active or inactive are those of the source. How the source made its calls: active means hit-call score of the fitted dose curve at least 0.9, where 1 is the maximum; inconclusive means response in the unintended direction; inactive means score below 0.9.
# Target: zebrafish Estrogen Receptor (ER1), esr1 (gene 259252) (UniProt P57717)
# Assay: ATG_zfER1_EcoTox2: Attagene TRANS-FACTORIAL EcoTox-2 HepG2 Assay for zebrafish Estrogen Receptor (ER1)
# Protocol: ATG_EcoTox2 is a cell-based, multiplexed assay created by modifying the existing Attagene TRANS-FACTORIAL system to include a panel of nuclear receptors from some or all the following species: human (Homo sapiens), african clawed frog (Xenopus laevis), rainbow trout (Oncorhynchus mykiss), japanese medaka (Oryzias latipes), and zebrafish (Danio rerio). The ECOTOX2-FACTORIAL format uses HepG2, a human liver cell line, with measurements taken at 24 hours after chemical dosing in a 24-well plate. ATG_zfER1_EcoTox2 is one of 29 assay components calculated in the ATG_EcoTox2 assay. It is designed to make measurements of mRNA induction, a form of inducible reporter, as detected with fluorescence intensity signals by Reverse transcription polymerase chain reaction (RT-PCR) and Capillary electrophoresis technology.The assay endpoint ATG_zfER1_EcoTox2 was analyzed in the positive analysis fitting direction relative to DMSO as the negative control and baseline of activity. Using a type of inducible reporter, measures of mRNA for gain-of-signal activity can be used to understand the reporter gene at the transcription factor-level as they relate to the gene ER. Furthermore, this assay endpoint can be referred to as a primary readout, because this assay has produced multiple assay endpoints where this one serves a reporter gene function. To generalize the intended target to other relatable targets, this assay endpoint is annotated to the nuclear receptor intended target family, where the subfamily is steroidal.
# Human liver HepG2 cells are transiently transfected with multiple reporter transcription units (MRTUs) in 6-well plates using FuGene 6 reagent (Roche; 3 ml FuGene/1 mg DNA). The MRTU constructs are regulated by a cis-regulating element (promoter). Each RTU expresses a GAL4-UAS that regulates the transcription of a nearby target reporter gene sequence. A major difference between the CIS and TRANS system is that in CIS activities of endogenous TFs are measured, whereas the TRANS assay evaluates changes in activities of exogenous, chimeric NR-Gal4 proteins. […] At the end of 24 hour incubation, total RNA was isolated using TriZol reagent (Invitrogen). The isolated RNA is then reverse-transcribed using oligo(dT) primer and Mo-MLV reverse transcriptase (Invitrogen) with DNAse I (Ambion) treatment for 30 min. The one-tenth of the produced cDNA was amplified by PCR using Taq DNA polymerase (Invitrogen) and two reporter sequence-specific primers. The PCR products were fluorescently labeled by primer extension with 6-arboxyfluorescein (6-FAM) 5'-labeled reporter sequence-specific primer (2 min at 95 C, 20 s at 68 C and 10 min at 72 C) and these products were digested with 5U of HpaI (New England Biolabs) for 2h at 37 C. The fragments were purified using Qiaquick PCR columns (Qiagen), analyzed on an ABI 3130xL genetic analyzer (Applied Biosystems) with peak positions identified by using a set of X-rhodamine (ROX)-labeled MapMarker1000 molecular weight standards (BioVentures). The raw capillary electrophoresis data was processed using Attagraph software (Attagene).
# zebrafish Estrogen Receptor (ER1), esr1 (gene 259252), sequence (P57717 whole entry, looked up): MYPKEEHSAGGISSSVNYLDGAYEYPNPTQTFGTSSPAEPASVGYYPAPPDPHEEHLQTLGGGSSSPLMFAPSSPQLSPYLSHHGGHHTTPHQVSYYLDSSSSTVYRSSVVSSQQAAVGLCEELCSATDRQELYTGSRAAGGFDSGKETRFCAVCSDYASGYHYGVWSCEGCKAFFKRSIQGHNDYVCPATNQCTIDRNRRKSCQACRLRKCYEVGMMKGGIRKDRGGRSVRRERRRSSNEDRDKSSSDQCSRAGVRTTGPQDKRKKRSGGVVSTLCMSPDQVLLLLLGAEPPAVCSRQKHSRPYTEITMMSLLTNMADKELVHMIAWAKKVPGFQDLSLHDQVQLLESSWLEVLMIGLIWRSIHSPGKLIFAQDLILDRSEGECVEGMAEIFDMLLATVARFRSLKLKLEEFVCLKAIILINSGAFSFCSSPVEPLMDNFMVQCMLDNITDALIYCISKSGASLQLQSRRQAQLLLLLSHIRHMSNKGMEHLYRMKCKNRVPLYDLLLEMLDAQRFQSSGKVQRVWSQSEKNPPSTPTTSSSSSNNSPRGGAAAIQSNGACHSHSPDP
row,Structure (SMILES),outcome
1,Cc1ccc(C)c(OCCCC(C)(C)C(=O)O)c1,inactive
2,CC(C)OC(=O)C(C)(C)Oc1ccc(C(=O)c2ccc(Cl)cc2)cc1,inactive
3,C[C@@H]1C[C@H]2[C@@H]3CCC4=CC(=O)C=C[C@]4(C)[C@@]3(F)[C@@H](O)C[C@]2(C)[C@@]1(O)C(=O)COP(=O)(O)O,inactive
4,C=C(c1ccc(C(=O)O)cc1)c1cc2c(cc1C)C(C)(C)CCC2(C)C,inactive
5,CC(c1cc2ccccc2s1)N(O)C(N)=O (centres undefined),inactive
6,CC(C)(Oc1ccc(Cl)cc1)C(=O)O,inactive
7,CC(C)(Oc1ccc(CCNC(=O)c2ccc(Cl)cc2)cc1)C(=O)O,inactive
8,C[C@]12C=CC(=O)C=C1CC[C@@H]1[C@@H]2C(=O)C[C@@]2(C)[C@H]1CC[C@]2(O)C(=O)CO,inactive
9,CC(C)(Oc1ccc(C2CC2(Cl)Cl)cc1)C(=O)O (centres undefined),inactive
